CYP2C9 act = increases human cytochrome P450 2C9 activity; P11712; recombinant CYP2C9, luciferin-H conversion, luminescence; hits give high values; factor 1 = untreated enzyme, 0 = blocked; activation factor at 5 µM; actives 1.4% (n = 96,000); AID 1024;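 active = activation factor of 2 or more for CYP2C9 at a 5 µM dose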;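 note: 0 = sulfaphenazole-blocked wells and 1 = vehicle-only wells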
Target sequence (P11712 whole entry, looked up): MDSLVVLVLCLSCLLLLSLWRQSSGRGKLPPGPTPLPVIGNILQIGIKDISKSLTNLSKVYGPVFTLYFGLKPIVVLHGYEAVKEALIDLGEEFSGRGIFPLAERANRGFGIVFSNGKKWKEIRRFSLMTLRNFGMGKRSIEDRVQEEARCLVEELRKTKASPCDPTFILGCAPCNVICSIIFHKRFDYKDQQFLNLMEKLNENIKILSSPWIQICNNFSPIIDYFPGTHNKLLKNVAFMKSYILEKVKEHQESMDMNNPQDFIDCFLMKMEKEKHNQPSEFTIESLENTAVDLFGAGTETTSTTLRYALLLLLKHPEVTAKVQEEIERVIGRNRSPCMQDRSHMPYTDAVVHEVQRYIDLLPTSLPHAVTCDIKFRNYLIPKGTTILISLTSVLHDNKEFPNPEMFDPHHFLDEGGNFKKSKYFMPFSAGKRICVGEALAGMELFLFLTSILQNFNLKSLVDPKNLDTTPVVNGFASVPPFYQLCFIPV
CYP2C19 inh = human CYP2C19 inhibition | P33261 | inhibition, % at 5 µM | CYP2C19 Supersomes, luciferin-H EGE luminescence, 30 min | AID 778 | actives 21% (n = 96,000);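 active = CYP2C19 inhibition above a set limit at 5 µM in the primary screen, cut at about 50% in these data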;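 note: plate controls were negative control wells for no effect and 2.5 mM tranylcypromine positive control for full effect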
PostGolgi ctrl = inhibits growth of the yeast control strain; efflux-deficient yeast background strain, growth absorbance A615, 16 h; actives 5% (n = 98,000); inhibition, % at 10 µM; AID 738
PostGolgi yeast = growth inhibition of a yeast mutant, post-Golgi transport screen. actives 0.9% (n = 98,000). post-Golgi transport phenotypic cell assay. inhibition, % at 10 µM;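 note: yeast cells grown in 1536-well plates; yeast grown about 18 h at 30C before absorbance read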
CYP2C19 act = activators of human cytochrome P450 2C19; P33261; recombinant CYP2C19, luciferin-H EGE luminescence; hits give high values; 0 = fully inhibited enzyme, 1 = untreated enzyme; activation factor at 5 µM; 96,000 tested, under 10 active; AID 1025;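 active = activation factor of at least 2 at 5 µM in the primary screen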;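 note: 0 = wells with 2.5 mM tranylcypromine and 1 = vehicle-only wells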
CYP2C9 inhib = inhibitors of human CYP2C9; P11712; CYP2C9 Supersomes, luciferin-H conversion, luminescence; inhibition, % at 5 µM; actives 20% (n = 96,000); AID 777;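 active = blocking of liver enzyme CYP2C9 beyond about 50% at 5 µM, limit read from the data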
* = called active by the depositor; x = not tested or not shown. Rows were chosen to be rich in hits. Some 32% of all compounds tested hit in one or more screens of this group. Cut-off read from the data, not from the text of the source, unless noted: active = inhibition above about 30%; inactive = the rest.

SMILES	CYP2C9 act	CYP2C19 inh	PostGolgi ctrl	PostGolgi yeast	CYP2C19 act	CYP2C9 inhib
O=S(=O)(c1ccc(-c2csc(-c3cccnc3)n2)cc1)N1CCCC1	0.7	14	19	13	0.9	28
O=C(CN(c1ccccc1F)S(=O)(=O)c1ccccc1)NC1CCCCCC1	0.5	-11	21	-4	1.1	52*
COc1cccc(NC(=O)c2cc(-c3cccnc3)nc3c(Cl)cccc23)c1	0.2	38	21	4	0.6	77*
CCN(CC)CCNC(=O)C(C)c1nn(C)c(=O)c2ccccc12 (stereo unspecified)	1.1	x	20	-6	x	-7
CCn1c(SCC(=O)Nc2ccc3c(c2)OCCO3)nnc1-c1ccccn1	0.5	36	-1	-7	0.6	48
CCN(CC)c1ccc2c(c1)OC(N)=C(C#N)C2c1cccnc1 (stereo unspecified)	0.5	82*	17	11	0.2	45
Cc1csc(NC(=O)CNS(=O)(=O)c2cccs2)n1	0.9	22	-2	15	0.8	14
Cc1cc(C)c(-n2c(O)c(C=NCCN3CCOCC3)c(=O)[nH]c2=O)c(C)c1	1.2	-14	7	-2	1.1	-17
COc1ccccc1-c1cn(S(=O)(=O)c2ccc(F)cc2)nc1N	0.1	97*	7	0	0	86*
C=CCc1cc(/C=N\NC(=O)CSc2nnc(CCCc3ccc(OC)c(C)c3)o2)cc(OC)c1O	0.2	86*	-1	-6	0.1	83*
COc1cccc(CNC(=O)C2CCC(CNS(=O)(=O)c3cccc4nsnc34)CC2)c1 (stereo unspecified)	0.7	16	15	0	0.8	28
CCOc1cc(N2CCOCC2)c(OCC)cc1NC(=O)Cc1cccc2ccccc12	0.6	55*	28	-7	0.5	42
CC(=O)N1CCN(C2c3cccc4cccc(c34)C2NS(=O)(=O)c2ccccc2)CC1 (stereo unspecified)	0.3	74*	27	7	0.3	68*
Cc1ccc(C)c(S(=O)(=O)NCc2ccc(C(=O)NCc3ccccn3)cc2)c1	0.1	89*	-1	1	0.1	89*
CCC(c1nnc(SCC(=O)Nc2ccc(C(=O)Nc3ccccc3OC)cc2)o1)N(C)C (stereo unspecified)	1.6	35	3	5	0.6	-57
CCOC(=O)CC1(C)NC(=O)c2c(C)sc(C(=O)OCC)c2N1 (stereo unspecified)	0.8	36	10	-2	0.6	23
CCn1c(NC(=O)c2ccc(F)cc2)c2ccccc2nc1=O	0.8	72*	11	5	0.3	20
COc1ccccc1NC(=O)c1ccc(NS(C)(=O)=O)cc1	3.3*	8	28	-9	0.9	-233
CCc1nc(SCC(=O)N2c3ccccc3Sc3ccccc32)c2ccccc2n1	0.5	0	0	6	1	53*
CCN(CCCNC(=O)CCCCn1c(=O)[nH]c2ccccc2c1=O)c1ccccc1	0.3	62*	4	-1	0.4	68*
CCn1c2ccccc2c2cc(NC(=O)CSc3nnc(-c4ccc(OC)c(OC)c4)n3N)ccc21	0.9	40	13	-2	0.6	6
CC1CN(C(NC(=O)C(C)(C)C)C(Cl)(Cl)Cl)CC(C)O1 (stereo unspecified)	1	1	6	1	1	4
C1CCc2c(nc3nnnn3c2N2CCOCC2)C1	0.8	-9	0	2	1.1	18
O=C(CSc1ncc(-c2ccc(F)cc2)n1Cc1ccco1)Nc1nccs1	0.9	8	-8	1	0.9	9
CCN1CCN(C(=O)c2cc3c(=O)n4ccccc4nc3n2Cc2ccccc2)CC1	1	1	x	x	1	-3
SMILES	CYP2C9 act	CYP2C19 inh	PostGolgi ctrl	PostGolgi yeast	CYP2C19 act	CYP2C9 inhib
O=C(COC(=O)CCC(=O)c1cccs1)Nc1cccc(S(=O)(=O)N2CCOCC2)c1	0.7	64*	0	-2	0.4	30
CC(Nc1cccc2ccccc12)C(=O)N/N=C/c1ccccn1 (stereo unspecified)	1.1	86*	4	-4	0.1	-14
CC1(C)CC(=O)C(C(c2cccnc2)C2C(=O)CC(C)(C)CC2=O)C(=O)C1	1	-20	16	3	1.2	4
CCc1cccc(NC(=O)COc2ccccc2)c1	1	52*	-8	-5	0.5	5
Cc1ccc(S(=O)(=O)N2CCCC2C(=O)Nc2nc3ccccc3s2)cc1 (stereo unspecified)	0.1	97*	44*	-11	0	86*
Cc1ccc(C)n1NC(=O)c1ccccc1O	0.6	19	8	19	0.8	45
Cc1ccccc1NC(=O)c1c(-c2ccccc2)noc1C	1	52*	11	5	0.5	-2
O=C(Nc1ccncc1)C1CC1c1ccccc1 (stereo unspecified)	0.2	97*	0	-5	0	84*
O=C(CCCCCN1C(=O)c2ccccc2C1=O)NC1CCCC1	0.1	78*	6	-5	0.2	89*
CC(C(=O)N(C1CC1)C1(C(=O)Nc2ccccc2)CCCC1)N1C(=O)c2ccccc2C1=O (stereo unspecified)	0.8	37	45*	2	0.6	22
O=C(NCC1CCC(C(=O)O)CC1)c1cccnc1 (stereo unspecified)	1	2	1	22	1	-3
Cc1cc(C)c2c(-n3cccc3)c(C(=O)NNS(=O)(=O)c3ccccc3)sc2n1	0	33	22	2	0.7	96*
C/C(N)=C(/C#N)C(=O)CSc1nnnn1-c1ccc(C)cc1	1.2	52*	15	14	0.5	-20
CNC(=O)NC(=O)COC(=O)CCCOc1ccc(OC)cc1	0.8	13	7	0	0.9	23
CN(Cc1ccccc1)C(=O)CSc1nnc(-c2ccco2)n1-c1ccccc1	0.8	23	2	13	0.8	18
Cc1ccc(NC(=O)C(Cc2ccccc2)NC(=O)c2ccco2)cc1 (stereo unspecified)	0.8	21	7	-3	0.8	24
CCOCC(=O)Nc1nc2ccc(OC)cc2s1	0.6	40	-13	-5	0.6	45
CC(C)c1ccc(CN2CCC(C(=O)NCc3cccnc3)CC2)cc1	0.8	3	4	2	1	19
Cc1nc(N2CCN(c3ccccc3)CC2)nc2c1C(=O)CC(c1ccccc1)C2 (stereo unspecified)	0.2	42	-7	27	0.6	83*
CN(C)S(=O)(=O)c1cccc(NC(=O)COC(=O)CCc2nc3ccccc3s2)c1	1.9	0	-3	0	1	-89
O=C(NCCc1ccc(Cl)cc1)C1CCC(=O)N1Cc1ccccc1Cl (stereo unspecified)	0.6	36	11	-8	0.6	44
O=C(CCCNS(=O)(=O)c1cccc2nsnc12)NCCc1ccccc1	1	50	4	-6	0.5	0
